In PubChem BioAssay (NCATS):
“And” between values parts separate entries of the source, which are not always exact repeats. Equal values may be shown once. Some compounds were tested as several samples or in several runs, with calls that do not always agree. The source made the active and inactive calls. Unless noted, the call rests on the fitted dose curve; in most records, active means well fitted curve in the direction sought with a large enough effect; inconclusive means small, poorly fitted or top-dose-only effect, or another doubt; inactive means no such curve, though single readings can be large; an effect the other way counts as inactive or inconclusive.

Columns and labels:
[1] = biological target: Cytochrome P450 3A4 (Homo sapiens) (UniProt P08684); test: qHTS Assay for Activators of Cytochrome P450 3A4 (AID 885); further: nearly all actives have a fitted effect of over 65% in size
How it was run: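 Activators are scored by enhanced luminescence from CYP3A4 conversion of luciferin-PPXE (25uM, equal to KM) to luciferin, after 60 min at RT with an NADPH-regenerating system.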

[2] = Cellular Toxicity (caspase-3) BJ (AID 658);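 further: cells exposed to compound for 16 hours; 0% = DMSO basal and 100% = 10 µM staurosporine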
How it was run: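 Caspase-Glo 3/7 luminescence, read 1 hr after reagent at room temperature, in normal BJ fibroblasts exposed 16 hours at 37 °C. AC50 values from Hill-equation concentration-response, scaled between DMSO basal and 10 uM staurosporine as 100%.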

[3] = Cellular Toxicity (caspase-3) Mesangial (AID 660); details: Potency: caspase-3 activation;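 further: combined caspase 3 and 7 activity read by Caspase-Glo luminescence; cells exposed to compound for 16 h before the caspase read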
How it was run: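 Luminescent Caspase-Glo 3/7 readout (aminoluciferin substrate cleavage, 20 min RT) after 16 h compound exposure at 37 °C of normal human mesangial cells. Signal increase normalized between DMSO basal and 100 uM tamoxifen; Hill-equation AC50.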

[4] = Cellular Toxicity (caspase-3) H-4-II-E (AID 663); details: H-4-II-E rat hepatoma, scaled: DMSO 0%, 100 µM tamoxifen 100%; at 92.2 µM (top of the series);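 further: cells exposed to compound for 16 hr before readout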
How it was run: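 Caspase 3/7 activation measured by luminescent aminoluciferin substrate cleavage after 16 hr compound treatment of H-4-II-E cells in complete medium. Increase normalized between DMSO (basal) and 100 uM tamoxifen (100%); Hill-equation AC50 from concentration-response.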

[5] = Cellular Toxicity (caspase-3) NIH 3T3 (AID 666);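 further: 0% = DMSO basal and 100% = 100 µM tamoxifen stimulation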
How it was run: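 NIH 3T3, 1000 cells/well, 5 hr settle then 16 hr compound at 37°C; Caspase-Glo 3/7, 20 min RT, luminescence. DMSO = basal, 100 uM tamoxifen = 100%. Hill-equation AC50, qHTS.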

[6] = MultiTox-Fluor Cytotoxicity Assay - LYMP1-001 - Dead Cells (AID 946); further: potency means the concentration at half of the fitted maximal effect
How it was run: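 Seed 2500 LYMP1-001 cells/well, incubate 5 hr at 37 C; add compound, 16 hr at 37 C; add MultiTox-Fluor reagent, 60 min RT; read dead-cell fluorescence Ex/Em=485/520. Normalize to DMSO and 15 uM tetraoctylammonium bromide.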

[7] = biological target: Estrogen receptor (Homo sapiens) (UniProt P03372); test: qHTS assay for small molecule antagonists of estrogen receptor alpha signaling (AID 588513; active means well fitted curve in the direction sought with a large enough effect in the signal ratio, with a control signal flat, not every such curve was filed as active; inconclusive means small, poorly fitted or top-dose-only effect, or effect the other way, or a change in a side signal; inactive means no such curve, though single readings can be large or run the other way; the % refers to the signal ratio; further: potency means the concentration at half of the fitted maximal effect)
How it was run: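 Antagonist-mode qHTS in ER-alpha-UAS-bla HEK 293 cells: compound titration, 0.5nM estradiol for 18 h, CCF4 fluorescence, Hill-derived IC50.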

[8] = qHTS assay for small molecule disruptors of the mitochondrial membrane potential - 5 hr assay (AID 651755; calls by dose curve; further: nearly all actives have a fitted effect of over 40% in size; further: potency means the concentration at half of the fitted maximal effect)
How it was run: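 Membrane-potential dye readout: red aggregate (540 ex/590 em) versus green monomer (490 ex/535 em) fluorescence after 30 min dye loading, following 5 hr compound exposure at 37C of overnight-plated HepG2 cells.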

[9] = biological target: Peroxisome proliferator-activated receptor alpha (Homo sapiens) (UniProt Q07869); test: qHTS assay for small molecule agonists of the peroxisome proliferator-activated receptor alpha (PPARalpha) signaling pathway (AID 651778); details: PathHunter PPARalpha complementation, chemiluminescence, 6 h; max response: stronger effect = higher value; further: % of control where 0% means no effect
How it was run: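 Chemiluminescence from complemented enzyme reported PPARalpha activation in cells after 6 hr of compound treatment at 37 C. The detection reagent was incubated for 60 min at room temperature, and compounds were scored as agonists.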

[10] = Cellular Toxicity (caspase-3) Hek293 (AID 664); details: HEK293 caspase-3 activation, DMSO = 0%, 100 µM tamoxifen = 100%; at 92.2 µM (top of the series);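 further: cells exposed to compound for 16 h at 37 °C before readout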
How it was run: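 Luminescent Caspase-Glo 3/7 readout (aminoluciferin release) in HEK293 cells after 16 h compound treatment, 37 °C. Normalization: DMSO = basal, 100 uM tamoxifen = 100% stimulation. Concentration-response fitted with standard Hill equation for AC50.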

[11] = MultiTox-Fluor Cytotoxicity Assay - LYMP1-002 - Dead Cells (AID 960); further: nearly all actives have a fitted effect of over 60% in size; further: potency means the concentration at half of the fitted maximal effect
How it was run: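 Readout: fluorescence at 485/520 from cell-impermeant bis-AAF-R110 cleaved by proteases leaking from damaged cells. LYMP1-002 lymphoblastoid line, 16 hr compound treatment at 37 C, concentration-response in qHTS format; Hill-equation AC50 values.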

[12] = Cell Viability - LYMP2-004 (AID 966); further: nearly all actives have a fitted effect of over 65% in size; further: potency means the concentration at half of the fitted maximal effect
How it was run: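 Luminescent ATP read-out (CellTiter-Glo, 30 min RT) after 24 hr compound exposure at 37 C; 2500 lymphoblastoid cells/well, complete medium. Decrease in ATP = cytotoxicity; AC50 from standard Hill model.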

[13] = Cell Viability - LYMP2-002 (AID 977); further: potency means the concentration at half of the fitted maximal effect
How it was run: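 Human lymphoblastoid cells (2500/well) in complete medium were preincubated 5 hr at 37 C, then exposed to compounds for 24 hr at 37 C. Intracellular ATP was read by CellTiter-Glo luminescence; AC50 came from Hill-equation concentration-response fits.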

[14] = Cell Viability - LYMP2-006 (AID 978); further: nearly all actives have a fitted effect of over 60% in size; further: potency means the concentration at half of the fitted maximal effect
How it was run: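 In this cytotoxicity screen, the human lymphoblastoid line grew in complete medium with test compounds for 24 hr at 37 C. Cellular ATP served as the viability signal.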

[15] = Cell Viability - LYMP2-010 (AID 981); further: nearly all actives have a fitted effect of over 55% in size; further: potency means the concentration at half of the fitted maximal effect
How it was run: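 qHTS cytotoxicity, 1536-well: 2500 cells/well, 5 hr settle, 24 hr compound at 37 C, CellTiter-Glo 30 min RT, luminescence read. Decrease in ATP = toxicity; AC50 via standard Hill equation. Positive control tetraoctylammonium bromide.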

[16] = Cell Viability - LYMP2-014 (AID 983); further: nearly all actives have a fitted effect of over 50% in size; further: potency means the concentration at half of the fitted maximal effect
How it was run: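 2500 cells/well, 5 hr 37 C; cpd 24 hr 37 C, complete medium; CellTiter-Glo 30 min RT, luminescence; ATP loss = toxicity; AC50 via Hill eqn; tetraoctylammonium bromide positive control.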

[17] = Cell Viability - LYMP2-016 (AID 984); further: nearly all actives have a fitted effect of over 55% in size; further: potency means the concentration at half of the fitted maximal effect
How it was run: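 Concentration-dependent ATP depletion measured in LYMP2-016 lymphoblastoid cells, 24 h, 37 C; luciferase-based luminescent detection; Hill-equation AC50.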

[18] = Cell Viability - LYMP2-022 (AID 987); further: nearly all actives have a fitted effect of over 55% in size; further: potency means the concentration at half of the fitted maximal effect
How it was run: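 Luminescent ATP read-out (CellTiter-Glo, 30 min, RT) after 24 hr, 37 C compound exposure of 2500 human lymphoblastoid cells/well in complete medium. Cytotoxicity taken as concentration-dependent ATP loss; AC50 from standard Hill equation.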

[19] = Cell Viability - LYMP2-024 (AID 988); further: nearly all actives have a fitted effect of over 60% in size; further: potency means the concentration at half of the fitted maximal effect
How it was run: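 ATP-based luminescence (CellTiter-Glo, 30 min RT) after 24 h compound exposure at 37 C of 2500 lymphoblastoid cells/well; decrease in ATP taken as cytotoxicity. qHTS concentration-response fitted to standard Hill equation for AC50.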

[20] = biological target: Glucocorticoid receptor (Homo sapiens) (UniProt P04150); test: qHTS assay for small molecule agonists of glucocorticoid receptor signaling (AID 588532; active means well fitted curve in the direction sought with a large enough effect in the signal ratio, with a control signal flat; inconclusive means small, poorly fitted or top-dose-only effect, or a change in a side signal; inactive means no such curve, though single readings can be large or run the other way; the % refers to the signal ratio;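 further: 100% = dexamethasone at 0.1 µM and 0% = DMSO only wells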); details: HeLa MMTV-bla, beta-lactamase ratio, agonist, 18 h; activation: stronger effect = higher value, percent of dexamethasone control, DMSO zero
How it was run: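 Quantitative HTS using CellSensor MMTV-bla HeLa cells in charcoal/dextran-treated serum; compounds tested up to 92 uM. After 18 h at 37 C, CCF4 dye reported reporter induction.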

Cytochrome P450 3A4 (Homo sapiens), sequence (P08684 whole entry, looked up): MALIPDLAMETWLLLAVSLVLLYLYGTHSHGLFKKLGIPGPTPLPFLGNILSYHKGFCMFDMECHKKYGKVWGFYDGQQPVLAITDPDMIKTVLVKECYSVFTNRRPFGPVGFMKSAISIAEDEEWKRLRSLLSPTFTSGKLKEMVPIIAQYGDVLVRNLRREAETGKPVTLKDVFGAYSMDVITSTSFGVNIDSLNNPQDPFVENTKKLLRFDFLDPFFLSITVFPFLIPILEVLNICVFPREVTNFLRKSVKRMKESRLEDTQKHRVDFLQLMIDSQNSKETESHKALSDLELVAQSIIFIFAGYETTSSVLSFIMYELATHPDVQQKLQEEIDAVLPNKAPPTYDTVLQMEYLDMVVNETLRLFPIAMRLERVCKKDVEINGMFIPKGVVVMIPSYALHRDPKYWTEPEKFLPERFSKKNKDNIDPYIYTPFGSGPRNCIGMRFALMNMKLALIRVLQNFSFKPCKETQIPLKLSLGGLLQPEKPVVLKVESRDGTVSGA
Peroxisome proliferator-activated receptor alpha (Homo sapiens), sequence (Q07869 whole entry, looked up): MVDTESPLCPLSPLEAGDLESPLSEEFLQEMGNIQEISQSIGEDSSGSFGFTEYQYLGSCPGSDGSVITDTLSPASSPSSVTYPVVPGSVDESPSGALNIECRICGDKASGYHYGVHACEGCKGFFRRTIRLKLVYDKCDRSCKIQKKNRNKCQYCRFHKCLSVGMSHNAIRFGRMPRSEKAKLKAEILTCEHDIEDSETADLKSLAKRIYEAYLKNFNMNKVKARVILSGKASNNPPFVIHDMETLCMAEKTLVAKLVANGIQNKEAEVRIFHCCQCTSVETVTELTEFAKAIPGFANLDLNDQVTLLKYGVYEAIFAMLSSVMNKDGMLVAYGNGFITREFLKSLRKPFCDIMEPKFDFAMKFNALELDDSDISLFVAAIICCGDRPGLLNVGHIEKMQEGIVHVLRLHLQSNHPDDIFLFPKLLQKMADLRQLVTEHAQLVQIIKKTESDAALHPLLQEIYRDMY
Estrogen receptor (Homo sapiens), sequence (P03372 whole entry, looked up): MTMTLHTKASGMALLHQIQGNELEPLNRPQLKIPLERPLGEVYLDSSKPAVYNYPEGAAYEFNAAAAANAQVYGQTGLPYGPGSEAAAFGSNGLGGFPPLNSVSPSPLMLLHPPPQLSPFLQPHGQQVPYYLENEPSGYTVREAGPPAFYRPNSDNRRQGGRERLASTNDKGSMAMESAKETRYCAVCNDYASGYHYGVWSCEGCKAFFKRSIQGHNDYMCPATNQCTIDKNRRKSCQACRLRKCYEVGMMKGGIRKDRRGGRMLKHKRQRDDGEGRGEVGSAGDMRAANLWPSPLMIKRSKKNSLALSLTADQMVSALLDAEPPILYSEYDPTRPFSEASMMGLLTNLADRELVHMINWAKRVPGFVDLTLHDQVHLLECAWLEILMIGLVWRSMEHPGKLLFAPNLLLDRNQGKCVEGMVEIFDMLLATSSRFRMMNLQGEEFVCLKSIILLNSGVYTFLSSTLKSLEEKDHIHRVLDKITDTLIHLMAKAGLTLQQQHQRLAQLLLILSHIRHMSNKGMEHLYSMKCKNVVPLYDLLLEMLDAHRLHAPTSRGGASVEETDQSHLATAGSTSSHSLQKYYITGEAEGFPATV
Glucocorticoid receptor (Homo sapiens), sequence (P04150 whole entry, looked up): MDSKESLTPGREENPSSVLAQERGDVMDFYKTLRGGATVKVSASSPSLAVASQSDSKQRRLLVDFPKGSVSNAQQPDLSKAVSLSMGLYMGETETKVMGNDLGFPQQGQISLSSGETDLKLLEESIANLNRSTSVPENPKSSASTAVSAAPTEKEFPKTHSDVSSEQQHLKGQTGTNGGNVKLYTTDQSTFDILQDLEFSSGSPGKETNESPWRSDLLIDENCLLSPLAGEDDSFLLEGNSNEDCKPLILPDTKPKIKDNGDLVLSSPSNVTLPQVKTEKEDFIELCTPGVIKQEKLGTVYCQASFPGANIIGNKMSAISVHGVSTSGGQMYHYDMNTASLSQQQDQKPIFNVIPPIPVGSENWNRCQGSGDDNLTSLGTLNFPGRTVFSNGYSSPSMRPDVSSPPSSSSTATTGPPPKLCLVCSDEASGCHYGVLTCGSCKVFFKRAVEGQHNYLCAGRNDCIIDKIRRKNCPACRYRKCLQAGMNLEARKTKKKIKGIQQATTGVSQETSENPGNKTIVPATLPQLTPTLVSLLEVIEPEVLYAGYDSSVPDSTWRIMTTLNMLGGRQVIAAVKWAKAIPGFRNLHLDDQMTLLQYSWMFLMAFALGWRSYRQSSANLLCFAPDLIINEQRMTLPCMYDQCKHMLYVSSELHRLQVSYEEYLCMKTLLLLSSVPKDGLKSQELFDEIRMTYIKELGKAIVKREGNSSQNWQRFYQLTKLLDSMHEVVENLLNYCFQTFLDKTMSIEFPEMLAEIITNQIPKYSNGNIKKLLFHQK

N[C@@H](Cc1cc(O)c(O)cc1O)C(=O)O
inactive: Potency [1]

CCCCCC[C@H]1C(=O)O[C@H](C)[C@H](NC(=O)c2cccc(NC=O)c2O)C(=O)O[C@@H](C)[C@H]1OC(=O)CC(C)C
inactive: Potency [1]

CN1[C@@H]2CC[C@H]1CC(O[C@@H](c1ccccc1)c1ccccc1N)C2 (stereo partly specified)
inactive: Potency [1]

Ic1ccccc1CN[C@@H]1C2CCN(CC2)[C@H]1C(c1ccccc1)c1ccccc1
inactive: Potency [1]

C[C@@H](Cc1cccc(C(F)(F)F)c1)NCCCc1ccccc1
inactive: Potency [1]

COc1ccc2[nH]c3c(c2c1)CCN=C3C
inactive: Potency [1]

CCCc1cc2c(n1Cc1cccc(Cl)c1)C(C)C1CN(C(=O)c3ccccc3)C(C)(C(=O)OC)C21 (stereo unspecified)
inactive: Potency [1]

C(=NC1CCCCC1)=NC1CCCCC1
inactive: outcome [2] | Potency [3] | outcome [5] | Potency [6] | Potency [7] | Potency [8] | max response [9] -9.68% and -4.28%
active: caspase-3 activation [4] 91.9%

CCCc1cc2c(n1Cc1ccc(C)cc1)C(C)C1CN(C(=O)c3ccccc3)C(C)(C(=O)OC)C21 (stereo unspecified)
inactive: Potency [1]

O=C(CCl)c1ccccc1
active: Potency [6] 50.1 µM | Potency [11] 25.1 µM | Potency [12] 10 µM | Potency [13] 12.6 µM | Potency [14] 12.6 µM | Potency [15] 7.94 µM | Potency [16] 12.6 µM | Potency [17] 10 µM | Potency [18] 6.31 µM | Potency [19] 7.94 µM
inactive: outcome [2] | Potency [3] | caspase-3 activation [4] -5.13% | caspase-3 activation [10] -9.68% | outcome [5] | activation [20] 5.85% and 11.4% | Potency [8] | max response [9] -2.05% and -1.03%

COP(=O)(OC)O/C(=C\Cl)c1cc(Cl)c(Cl)cc1Cl
inactive: outcome [2] | Potency [3] | caspase-3 activation [4] 2.54% | caspase-3 activation [10] -4.53% | outcome [5] | Potency [6] | Potency [11] | Potency [13] | Potency [14] | Potency [17] | Potency [7] | max response [9] -3%

COC(=O)[C@@]1(Cc2ccc(F)cc2)[C@H]2c3cc(C(=O)N(C)C)[nH]c3C[C@H]2CN1C(=O)c1ccccc1
inactive: Potency [1]

Nc1ccccc1C(=O)OCCc1ccccc1
inactive: outcome [2] | Potency [3] | caspase-3 activation [4] -2.95% | caspase-3 activation [10] -6.67% | Potency [1] | Potency [6] | Potency [11] | Potency [12] | Potency [13] | Potency [14] | Potency [15] | Potency [16] | Potency [17] | Potency [18] | Potency [19] | activation [20] -0.582% | Potency [8]

CN(CCc1ccc(Cl)c(Cl)c1)[C@H]1CCCC[C@H]1N1CCCC1
inactive: Potency [1]

O=[N+]([O-])c1cc(C(F)(F)F)cc([N+](=O)[O-])c1Cl
active: Potency [13] 31.6 µM | Potency [15] 31.6 µM | Potency [16] 50.1 µM | Potency [17] 31.6 µM | Potency [18] 31.6 µM | Potency [19] 31.6 µM
inactive: Potency [3] | caspase-3 activation [4] 24.4% | caspase-3 activation [10] -11.2% | outcome [5] | Potency [6] | Potency [11] | Potency [7] | activation [20] -2.51% | Potency [8]

[CH3][Hg][Cl]
inactive: outcome [2] | caspase-3 activation [10] -9.46% | activation [20] -4.13% | max response [9] -12.7%
active: Potency [12] 3.98 µM | Potency [13] 7.94 µM | Potency [14] 5.01 µM | Potency [15] 1.58 µM | Potency [16] 3.98 µM | Potency [17] 3.98 µM | Potency [18] 2.51 µM | Potency [19] 2 µM | Potency [7] 39.8 µM [inconclusive] | Potency [8] 66.8 µM

O=C1C2(Cl)C3(Cl)C4(Cl)C(Cl)(Cl)C5(Cl)C3(Cl)C1(Cl)C5(Cl)C24Cl (stereo unspecified)
inactive: outcome [5] | Potency [1] | Potency [19] | activation [20] -3.98% and -15.4% | max response [9] 6.14% and 11.6% and 6.69%
39.8 µM (active) and inactive: Potency [14]
active: caspase-3 activation [10] 112% and 177% | Potency [6] 31.6 µM | Potency [11] 20 µM and 15.8 µM | Potency [12] 39.8 µM | Potency [8] 4.22 µM and 9.44 µM

CN(C)c1ccc(N=O)cc1
inactive: outcome [2] | Potency [3] | caspase-3 activation [4] -1.57% | caspase-3 activation [10] 9.09% | outcome [5] | max response [9] -3.57%
active: Potency [11] 3.16 µM | Potency [12] 0.794 µM | Potency [13] 2.51 µM | Potency [14] 2 µM | Potency [15] 0.631 µM | Potency [16] 2.51 µM | Potency [17] 1.58 µM | Potency [18] 0.631 µM | Potency [19] 0.501 µM | Potency [7] 22.4 µM [inconclusive]

CCCc1cc2c(n1CCO)C(C)C1CN(C(=O)c3ccccc3)C(C)(C(=O)OC)C21 (stereo unspecified)
inactive: Potency [1]

Oc1c(Br)c(Br)c(Br)c(Br)c1Br
active: Potency [7] 39.8 µM [inconclusive] | Potency [8] 33.5 µM
inactive: outcome [2] | Potency [3] | caspase-3 activation [4] 10.1% | outcome [5] | Potency [6] | Potency [11] | Potency [12] | Potency [13] | Potency [14] | Potency [16] | Potency [17] | Potency [18] | Potency [19] | activation [20] 3.02% | max response [9] 10%

O=C(O)C1C(C(=O)O)C2(Cl)C(Cl)=C(Cl)C1(Cl)C2(Cl)Cl (stereo unspecified)
inactive: outcome [2] | Potency [3] | caspase-3 activation [4] -0.161% | caspase-3 activation [10] 1.7% | outcome [5] | Potency [6] | Potency [11] | Potency [12] | Potency [13] | Potency [14] | Potency [15] | Potency [16] | Potency [17] | Potency [18] | Potency [19] | Potency [7] | activation [20] -1.68% | Potency [8] | max response [9] 10.1%

CCCCCCCCn1sccc1=O
inactive: outcome [2] | caspase-3 activation [4] -3.17% | caspase-3 activation [10] -9.61% | outcome [5] | Potency [1] | Potency [8] | max response [9] -5.93% and -2.13%
active: Potency [6] 12.6 µM | Potency [11] 5.01 µM | Potency [12] 3.98 µM | Potency [13] 6.31 µM | Potency [14] 7.94 µM | Potency [15] 2.51 µM | Potency [16] 10 µM | Potency [17] 6.31 µM | Potency [18] 2.51 µM | Potency [19] 2.51 µM | Potency [7] 14.1 µM [inconclusive]
